Compounds with a hit are over-represented: about 21% of the library has one in this group of screens.
Pf growth 48h – inhibits P. falciparum growth in the first generation, 48 h. P. falciparum luciferase growth in erythrocytes, 48 h. Potency, µM (titrated, usually from 28.7 µM), most hits filed as inhibitors. 310,000 tested, 5.9% active. AID 504832
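In quantitative HTS format, infected erythrocytes bearing luciferase-reporter parasites were treated for a single generation at 37 C. Luminescence after adding detection reagent served as the growth measure.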
CHX counter – counter-screen for Shiga toxin inhibitors: cycloheximide protein synthesis inhibition. 300,000 tested, 12% active. cell reporter, cycloheximide protein synthesis inhibition counterscreen. max response, %. AID 2314; in the data active = max response mostly above about 13%, no sharp cut-off; inactive = mostly below about 14%; also: read at 38.3 µM for the half of the compounds with a filed dose
Shiga toxin inh – Shiga toxin inhibition | Vero cells, Shiga toxin protein synthesis inhibition reporter | inhibition, % at 38.7 µM | 290,000 tested, 9.2% active; in the data active = inhibition mostly above about 28%, no sharp cut-off; inactive = mostly below about 43%
Pf growth 96h – P. falciparum growth inhibition at 96 hours | 320,000 tested, 6.9% active | Potency, µM (highest dose often 28.7 µM), hits mostly inhibitors | P. falciparum luciferase reporter growth, 96 h
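Parasite growth measured via integrated firefly luciferase reporter in P. falciparum. Infected erythrocytes at 2% hematocrit, 0.05% parasitemia final were treated 96 hours at 37 C under 5% CO2, and luminescence was read.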
NS1 function inh – influenza NS1 inhibition; Potency, µM (series often up to 46.1 µM); 270,000 tested, 0.4% active; calls by dose curve; also: actives are rising curves; nearly all actives have a fitted effect of over 50% in size
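In this qHTS, NS1 from influenza A is expressed in budding yeast, where it slows growth. Cells are switched from glucose to 2% galactose medium (pH 6.0, -URA), treated with compound, and growth recovery is read at OD600.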
Hits are given with their value; [ ] = dose if it differs, or a comment. Unless noted, calls follow the shape of the dose curve; as a rule, active = well fitted inhibition curve with a large enough effect; inconclusive = small, poorly fitted or top-dose-only effect, or another doubt; inactive = no such curve, though single readings can be large or run the other way.

What do the screens show for `CCOc1ccc(NC(=O)c2cccs2)c([N+](=O)[O-])c1`?
Pf growth 48h: inactive; CHX counter: 87; Shiga toxin inh: 120; Pf growth 96h: inactive; NS1 function inh: inconclusive

Results for O=C(c1ccc(F)c([N+](=O)[O-])c1)N1CC2CC(C1)c1cccc(=O)n1C2 (configuration not stated) ?
Pf growth 48h: inactive; CHX counter: 44.2; Shiga toxin inh: 104.9; Pf growth 96h: inactive; NS1 function inh: inactive

Results for O=C(NCC1CCCO1)c1ccc(Cl)c(S(=O)(=O)Nc2ccccc2)c1 (configuration not stated) ?
Pf growth 48h: inactive; CHX counter: inactive; Shiga toxin inh: inactive; Pf growth 96h: inconclusive; NS1 function inh: inactive

What do the screens show for `FC(F)(F)c1ccc(CN2C[C@@H]3C(c4ccc(Cl)nc4)C4(c5cccnc5)CC3(C4)[C@H]2c2ccccc2)cc1` (some centres not stated)?
Pf growth 48h: 3.3µM; CHX counter: inactive; Shiga toxin inh: inactive; Pf growth 96h: 2.3µM; NS1 function inh: inactive

What do the screens show for `COc1ccc(NC(=O)COC(=O)c2cccc(S(=O)(=O)N3CCCCC3)c2)c(OC)c1`?
Pf growth 48h: inactive; Pf growth 96h: inactive

How did Cc1ccc(-c2ccc(C#N)c(=O)n2CC(=O)N(C)C)cc1 do in these assays?
Pf growth 48h: inactive; CHX counter: inactive; Shiga toxin inh: inactive; Pf growth 96h: inactive; NS1 function inh: inactive

What do the screens show for `CN(C(=O)CSc1nc2c(c(=O)[nH]1)CCC2)c1ccccc1`?
Pf growth 48h: inactive; CHX counter: inactive; Shiga toxin inh: inactive; Pf growth 96h: inactive

Results for Cc1nn(Cc2ccc(Cl)c(Cl)c2)c(C)c1NC(=O)c1cc(CC(C)C)on1 ?
Pf growth 48h: inconclusive; CHX counter: inactive; Shiga toxin inh: inactive; Pf growth 96h: 0.33µM; NS1 function inh: inactive

How did NC(=O)COC(=O)c1ccc(-c2ccccc2)cc1 do in these assays?
Pf growth 48h: inactive; CHX counter: 17.4; Shiga toxin inh: 64.0; Pf growth 96h: inactive

Results for O=C(Nc1nccs1)c1ccc2c(c1)OCO2 ?
Pf growth 48h: inactive; CHX counter: 19.5; Shiga toxin inh: 64.6; Pf growth 96h: inactive; NS1 function inh: inactive

What do the screens show for `CCN(CC)CCNc1ncnc2c1sc1nc(N3CCCC3)c3c(c12)CC(C)(C)OC3`?
Pf growth 48h: 10µM; CHX counter: inactive; Shiga toxin inh: inactive; Pf growth 96h: inactive; NS1 function inh: inactive

Results for Cc1cccc(-c2noc(CCC(=O)NC3CCCCC3)n2)c1 ?
Pf growth 48h: inactive; CHX counter: inactive; Shiga toxin inh: inactive; Pf growth 96h: inactive; NS1 function inh: inactive

How did CCCCOc1ccc(N2C(=O)CC(NCCc3ccc(S(N)(=O)=O)cc3)C2=O)cc1 (configuration not stated) do in these assays?
CHX counter: inactive; Shiga toxin inh: inactive; Pf growth 96h: inconclusive; NS1 function inh: inactive

What do the screens show for `Cc1ccc(-n2ncc(C(=O)NCC3CCN(C4CCCC4)C3)c2C2CCN(C(=O)OC(C)(C)C)CC2)cc1C` (configuration not stated)?
Pf growth 48h: 13µM; CHX counter: inactive; Shiga toxin inh: inactive; Pf growth 96h: 2.3µM; NS1 function inh: inactive

What do the screens show for `Cc1oc2cc3oc(=O)c(CCC(=O)NCCN4CCOCC4)c(C)c3cc2c1C`?
Pf growth 48h: inactive; CHX counter: 29; Shiga toxin inh: 31; Pf growth 96h: 10µM; NS1 function inh: inactive

How did CC(C)NC(=O)CSc1nc2ccccc2n1CC(=O)N1CCc2ccccc21 do in these assays?
Pf growth 48h: inconclusive; CHX counter: inactive; Shiga toxin inh: inactive; Pf growth 96h: 13µM; NS1 function inh: inactive

What do the screens show for `CC(=O)CC(=O)Nc1ccc(C(N)=O)cc1`?
Pf growth 48h: inactive; CHX counter: inactive; Shiga toxin inh: inactive; Pf growth 96h: inconclusive; NS1 function inh: inactive

What do the screens show for `Oc1c(C=Nc2ccccc2)sc2ccccc12`?
Pf growth 48h: inconclusive; CHX counter: inactive; Shiga toxin inh: inactive; Pf growth 96h: inactive; NS1 function inh: inactive

What do the screens show for `Cc1ccc(N/N=C/c2c(O)n(-c3ccccc3)c(=O)[nH]c2=O)cc1`?
Pf growth 48h: inactive; CHX counter: 22; Shiga toxin inh: inactive; Pf growth 96h: inactive

How did COc1ccc(C(=O)CSc2nnn(-c3cccc(NC(C)=O)c3)n2)cc1 do in these assays?
Pf growth 48h: inactive; CHX counter: 52; Shiga toxin inh: 73; Pf growth 96h: inconclusive; NS1 function inh: inactive

How did COCCN1C=C(C(=O)OC)C(c2cc(Br)c(OC)c(OC)c2)C(C(=O)OC)=C1 do in these assays?
Pf growth 48h: 3.29µM; CHX counter: inactive; Shiga toxin inh: inactive; Pf growth 96h: inactive; NS1 function inh: inactive

What do the screens show for `COc1ccccc1N(C)S(=O)(=O)c1ccc(C(=O)OCC(=O)N2CCC2)cc1`?
Pf growth 48h: inactive; CHX counter: inactive; Shiga toxin inh: inactive; Pf growth 96h: inactive

Results for CS(=O)(=O)N(CC(=O)Nc1ccc2c(c1)OCO2)Cc1ccc(Cl)cc1 ?
Pf growth 48h: inactive; CHX counter: inactive; Shiga toxin inh: inactive; NS1 function inh: inactive

How did COc1cc2c(C#N)c(N3CCN(c4ccccc4OC)CC3)nc(N)c2c(N)n1 do in these assays?
Pf growth 48h: 2.1µM; CHX counter: inactive; Shiga toxin inh: inactive; Pf growth 96h: 8.3µM; NS1 function inh: inactive

How did Cc1nnc2n(-c3ccc(Cl)cc3)c(=O)c3c4c(sc3n12)CN(C)CC4 do in these assays?
Pf growth 48h: inactive; CHX counter: inactive; Shiga toxin inh: inactive; NS1 function inh: inactive

Results for O=C(c1cc2cc([N+](=O)[O-])ccc2s1)N1CCCCC1 ?
Pf growth 48h: inactive; CHX counter: 28; Shiga toxin inh: inactive; Pf growth 96h: inactive

What do the screens show for `O=C(c1ccco1)N1CCN(S(=O)(=O)c2ccc3c(c2)CCN3C(=O)C2CCC2)CC1`?
Pf growth 48h: 13.1µM; CHX counter: inactive; Shiga toxin inh: inactive; Pf growth 96h: inactive; NS1 function inh: inactive

What do the screens show for `COc1ccc(-n2nc(C(=O)Nc3ccc4c(c3)OCO4)c3c4ccccc4n(C)c3c2=O)cc1`?
Pf growth 48h: inconclusive; CHX counter: inactive; Shiga toxin inh: inactive; Pf growth 96h: inactive; NS1 function inh: inconclusive

How did Cc1cc(C)c(C)c(OCCOCCNCc2ccccc2)c1 do in these assays?
Pf growth 48h: inactive; CHX counter: inactive; Shiga toxin inh: inactive; Pf growth 96h: inactive; NS1 function inh: inactive

Results for CCOc1ccc(OCC)c(NC(=O)CN2CCN(c3cc(C)ccc3C)CC2)c1 ?
Pf growth 48h: inconclusive; CHX counter: inactive; Shiga toxin inh: inactive; Pf growth 96h: inconclusive; NS1 function inh: inactive

What do the screens show for `Cc1ccc(C2=NN3C(C(=O)c4ccccc4)Oc4ccccc4C3C2)cc1` (configuration not stated)?
Pf growth 48h: inactive; CHX counter: 33.9; Shiga toxin inh: 85.8; Pf growth 96h: inconclusive; NS1 function inh: inactive

What do the screens show for `CCOC(=O)C1CCN(c2cc(=O)n(-c3ccccc3Cl)c(=O)[nH]2)CC1`?
Pf growth 48h: 1.85µM; CHX counter: inactive; Shiga toxin inh: inactive; Pf growth 96h: inactive; NS1 function inh: inactive

How did Cc1onc(-c2ccccc2)c1C(=O)Nc1ccc(S(=O)(=O)N2CCCC2)cc1 do in these assays?
Pf growth 48h: inactive; CHX counter: 19; Shiga toxin inh: inactive; Pf growth 96h: inactive; NS1 function inh: inactive

What do the screens show for `COc1cc(NC(=O)CSc2nc(=O)n(CCN3CCOCC3)c3c2CCCC3)cc(OC)c1`?
Pf growth 48h: inconclusive; Pf growth 96h: inactive
